Experimental data taken from PubChem BioAssay (EPA / NIEHS).
Results filed as inconclusive are left out. Activity calls are given as the source filed them. The calls were made as follows, unless noted: active = hit-call score of the fitted dose curve at least 0.9, where 1 is the maximum; inactive = score below 0.9.

How the values were obtained:
[1] = ATG_NFI_CIS: Attagene CIS-FACTORIAL HepG2 Assay for human Nuclear Factor I (NFI) (AID 2282989); conditions: HepG2 cis-regulatory reporter, NFI response element transcription; actives raise or lower the signal
Summary of the method: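 Cells: human liver HepG2, transiently transfected with promoter-regulated reporter transcription units. Exposure 24 h. Detection: fluorescent RT-PCR products separated by capillary electrophoresis, normalised to DMSO negative control.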

[2] = molecular target: Myc proto-oncogene protein (Homo sapiens) (UniProt P01106); assay: ATG_Myc_CIS: Attagene CIS-FACTORIAL HepG2 Assay for human Myelocytomatosis (Myc) Proto-Oncogene Transcription Factor (AID 2282990); conditions: HepG2, Attagene cis-reporter transcription factor activity; actives raise or lower the signal
Sequence of Myc proto-oncogene protein (Homo sapiens) (P01106 whole entry, looked up): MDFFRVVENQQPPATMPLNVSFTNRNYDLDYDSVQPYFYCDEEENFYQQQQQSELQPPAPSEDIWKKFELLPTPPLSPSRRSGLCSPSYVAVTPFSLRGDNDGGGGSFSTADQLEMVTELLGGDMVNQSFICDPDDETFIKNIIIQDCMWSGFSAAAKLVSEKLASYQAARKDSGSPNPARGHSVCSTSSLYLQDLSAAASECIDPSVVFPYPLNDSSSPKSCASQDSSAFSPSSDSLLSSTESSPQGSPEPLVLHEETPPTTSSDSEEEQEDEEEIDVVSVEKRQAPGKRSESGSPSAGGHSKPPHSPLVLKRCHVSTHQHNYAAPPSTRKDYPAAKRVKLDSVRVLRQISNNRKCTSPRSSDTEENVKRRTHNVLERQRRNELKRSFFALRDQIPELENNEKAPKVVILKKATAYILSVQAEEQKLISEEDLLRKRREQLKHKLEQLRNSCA
Summary of the method: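 Cells of the HepG2 human liver line bear multiple cis-driven reporter transcription units. Reporter mRNA after 24 h exposure is reverse-transcribed, amplified, labelled and resolved by capillary electrophoresis, with gain- or loss-of-signal fitting relative to DMSO.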

[3] = ATG_NF_kB_CIS: Attagene CIS-FACTORIAL HepG2 Assay for human Nuclear Factor Kappa B (NF-kB) (AID 2282991); conditions: HepG2 Attagene cis-factorial NF-kB reporter mRNA; actives raise or lower the signal
Summary of the method: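 HepG2 cells transfected with cis-promoter-driven reporter units, so endogenous transcription factor activity is measured. Reporter mRNA quantified 24 h after dosing by RT-PCR and capillary electrophoresis, with bidirectional fitting against DMSO.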

[4] = ATG_NRF2_ARE_CIS: Attagene CIS-FACTORIAL HepG2 Assay for human Nuclear Factor Erythroid 2 Related Factor 2 (NFR2) response to Antioxidant Response Elements (ARE) (AID 2282992); conditions: HepG2 Attagene ARE/NRF2 reporter, transcription factor activity; actives raise or lower the signal;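 as to AC50: reporter mRNA level measured by RT-PCR and capillary electrophoresis fluorescence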
Summary of the method: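 HepG2 cells transiently transfected with multiplexed cis-regulated reporter transcription units measure endogenous transcription factor activity. Reporter mRNA at 24 h is quantified by RT-PCR, fluorescent labelling and capillary electrophoresis, with bidirectional fitting relative to DMSO.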

[5] = molecular target: Cellular tumor antigen p53 (Homo sapiens) (UniProt P04637); assay: ATG_p53_CIS: Attagene CIS-FACTORIAL HepG2 Assay for human p53 Transcription Factor (AID 2282994); conditions: HepG2 p53 cis-element reporter, Attagene mRNA; actives raise or lower the signal
Sequence of Cellular tumor antigen p53 (Homo sapiens) (P04637 whole entry, looked up): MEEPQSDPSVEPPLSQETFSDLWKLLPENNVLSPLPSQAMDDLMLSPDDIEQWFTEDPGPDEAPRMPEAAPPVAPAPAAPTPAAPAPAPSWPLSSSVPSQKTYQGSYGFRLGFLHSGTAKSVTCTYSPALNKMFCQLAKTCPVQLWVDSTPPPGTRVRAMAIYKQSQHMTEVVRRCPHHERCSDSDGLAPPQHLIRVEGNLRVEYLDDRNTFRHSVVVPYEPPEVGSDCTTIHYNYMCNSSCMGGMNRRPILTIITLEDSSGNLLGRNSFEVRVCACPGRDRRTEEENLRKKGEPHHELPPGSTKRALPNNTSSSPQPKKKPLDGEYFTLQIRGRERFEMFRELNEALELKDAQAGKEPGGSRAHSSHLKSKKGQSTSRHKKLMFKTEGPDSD
Summary of the method: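 HepG2 cells transiently transfected with multiplexed cis-regulated reporter transcription units read endogenous TF activity. After 24 h compound exposure, reporter mRNA was quantified by RT-PCR, fluorescent labelling, HpaI digestion and capillary electrophoresis; bidirectional fits versus DMSO baseline.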

[6] = molecular target: human Peroxisome Proliferator-activated Receptor alpha (PPARa), PPARA (gene 5465) (UniProt Q07869); assay: ATG_PPARa_TRANS: Attagene TRANS-FACTORIAL HepG2 Assay for human Peroxisome Proliferator-activated Receptor alpha (PPARa) (AID 2283001; active = hit-call score of the fitted dose curve at least 0.9, where 1 is the maximum;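 as to AC50: potency for gain of reporter signal over DMSO so agonist or activator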)
Sequence of human Peroxisome Proliferator-activated Receptor alpha (PPARa), PPARA (gene 5465) (Q07869 whole entry, looked up, the tested form may be a part): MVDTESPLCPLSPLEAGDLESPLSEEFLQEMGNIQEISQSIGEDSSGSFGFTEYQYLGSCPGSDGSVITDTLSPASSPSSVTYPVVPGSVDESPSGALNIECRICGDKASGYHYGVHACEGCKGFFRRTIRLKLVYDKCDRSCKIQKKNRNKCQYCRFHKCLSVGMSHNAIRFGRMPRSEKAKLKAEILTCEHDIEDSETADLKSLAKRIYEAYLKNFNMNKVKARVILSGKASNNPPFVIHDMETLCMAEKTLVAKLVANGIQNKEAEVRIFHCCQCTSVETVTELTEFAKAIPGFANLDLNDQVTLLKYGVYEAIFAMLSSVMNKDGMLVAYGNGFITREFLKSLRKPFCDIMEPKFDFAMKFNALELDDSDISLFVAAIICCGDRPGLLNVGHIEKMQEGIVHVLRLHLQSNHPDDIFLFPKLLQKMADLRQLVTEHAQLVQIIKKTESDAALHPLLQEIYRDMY
Summary of the method: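 Reporter transcripts from GAL4-UAS units in transfected HepG2 were quantified 24 h after dosing. Detection used reverse transcription, PCR, fluorescent primer extension and capillary electrophoresis, with DMSO as baseline.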

[7] = molecular target: human Peroxisome Proliferator-activated Receptor delta (PPARd), PPARD (gene 5467) (UniProt Q03181); assay: ATG_PPARd_TRANS: Attagene TRANS-FACTORIAL HepG2 Assay for human Peroxisome Proliferator-activated Receptor delta (PPARd) (AID 2283002; active = hit-call score of the fitted dose curve at least 0.9, where 1 is the maximum)
Sequence of human Peroxisome Proliferator-activated Receptor delta (PPARd), PPARD (gene 5467) (Q03181 whole entry, looked up): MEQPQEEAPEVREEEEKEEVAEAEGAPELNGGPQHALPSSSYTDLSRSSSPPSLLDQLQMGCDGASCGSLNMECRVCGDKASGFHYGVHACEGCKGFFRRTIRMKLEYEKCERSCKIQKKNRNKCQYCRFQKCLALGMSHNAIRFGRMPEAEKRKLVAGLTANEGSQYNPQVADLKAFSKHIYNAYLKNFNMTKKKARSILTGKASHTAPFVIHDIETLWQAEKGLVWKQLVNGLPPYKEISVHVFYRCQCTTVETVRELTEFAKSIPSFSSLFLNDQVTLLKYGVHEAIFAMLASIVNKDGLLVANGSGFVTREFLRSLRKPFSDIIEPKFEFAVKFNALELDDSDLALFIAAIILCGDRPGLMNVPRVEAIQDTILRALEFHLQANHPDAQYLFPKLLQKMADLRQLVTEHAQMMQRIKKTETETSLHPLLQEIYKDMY
Summary of the method: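 Cell-based TRANS reporter: HepG2, transient MRTU transfection, 24 h exposure. Readout = reporter mRNA (RT-PCR/CE, 6-FAM). Gain-of-signal fit vs DMSO control.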

[8] = molecular target: human Retinoic Acid Receptor beta (RARb), RARB (gene 5915) (UniProt P10826); assay: ATG_RARb_TRANS: Attagene TRANS-FACTORIAL HepG2 Assay for human Retinoic Acid Receptor beta (AID 2283004; active = hit-call score of the fitted dose curve at least 0.9, where 1 is the maximum)
Sequence of human Retinoic Acid Receptor beta (RARb), RARB (gene 5915) (P10826 whole entry, looked up, the tested form may be a part): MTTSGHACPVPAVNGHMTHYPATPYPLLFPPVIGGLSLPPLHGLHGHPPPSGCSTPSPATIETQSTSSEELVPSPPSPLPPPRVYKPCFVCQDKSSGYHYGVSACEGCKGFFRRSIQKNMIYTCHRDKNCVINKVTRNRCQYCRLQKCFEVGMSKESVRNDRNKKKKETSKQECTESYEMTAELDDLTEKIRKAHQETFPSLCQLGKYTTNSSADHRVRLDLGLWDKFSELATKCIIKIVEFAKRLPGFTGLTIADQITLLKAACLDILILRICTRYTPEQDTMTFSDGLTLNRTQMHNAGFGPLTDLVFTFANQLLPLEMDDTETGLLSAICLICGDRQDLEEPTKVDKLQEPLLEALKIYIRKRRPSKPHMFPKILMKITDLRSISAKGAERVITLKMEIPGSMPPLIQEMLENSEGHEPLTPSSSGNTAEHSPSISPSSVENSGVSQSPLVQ
Summary of the method: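 Readout is reporter mRNA induction: RNA reverse-transcribed, PCR-amplified, FAM-labelled, HpaI-cut and resolved by capillary electrophoresis. Transiently transfected HepG2 cells carrying exogenous NR–Gal4 chimeras were dosed for 24 h; activity fitted upward relative to DMSO.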

[9] = molecular target: Retinoic acid receptor alpha (Homo sapiens) (UniProt P10276); assay: ATG_RARa_TRANS: Attagene TRANS-FACTORIAL HepG2 Assay for human Retinoic Acid Receptor alpha (RARa) (AID 2283005; active = hit-call score of the fitted dose curve at least 0.9, where 1 is the maximum;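 as to AC50: potency for increased reporter signal meaning RARa activation over DMSO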)
Sequence of Retinoic acid receptor alpha (Homo sapiens) (P10276 whole entry, looked up, the tested form may be a part): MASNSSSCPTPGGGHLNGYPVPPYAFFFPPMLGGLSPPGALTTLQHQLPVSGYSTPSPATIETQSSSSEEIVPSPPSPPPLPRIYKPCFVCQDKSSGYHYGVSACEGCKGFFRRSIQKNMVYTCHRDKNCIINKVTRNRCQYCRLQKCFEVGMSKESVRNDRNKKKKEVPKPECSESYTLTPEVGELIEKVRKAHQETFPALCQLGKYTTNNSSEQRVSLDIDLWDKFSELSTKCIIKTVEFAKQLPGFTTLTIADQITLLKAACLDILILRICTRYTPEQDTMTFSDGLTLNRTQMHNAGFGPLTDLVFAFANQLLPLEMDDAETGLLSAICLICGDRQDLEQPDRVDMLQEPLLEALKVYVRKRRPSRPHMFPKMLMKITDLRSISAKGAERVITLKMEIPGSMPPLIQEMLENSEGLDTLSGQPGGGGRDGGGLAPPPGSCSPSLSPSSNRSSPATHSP
Summary of the method: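 Reporter transcripts, measured by RT-PCR with fluorescent labeling and capillary electrophoresis after 24 h dosing, reflect activity of an exogenous human RARa–GAL4 fusion in transiently transfected HepG2. Fitted for increase relative to DMSO.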

[10] = molecular target: Peroxisome proliferator-activated receptor gamma (Homo sapiens) (UniProt P37231); assay: ATG_PPARg_TRANS: Attagene TRANS-FACTORIAL HepG2 Assay for human Peroxisome Proliferator-activated Receptor-gamma (PPARg) (AID 2283007; active = hit-call score of the fitted dose curve at least 0.9, where 1 is the maximum)
Sequence of Peroxisome proliferator-activated receptor gamma (Homo sapiens) (P37231 whole entry, looked up, the tested form may be a part): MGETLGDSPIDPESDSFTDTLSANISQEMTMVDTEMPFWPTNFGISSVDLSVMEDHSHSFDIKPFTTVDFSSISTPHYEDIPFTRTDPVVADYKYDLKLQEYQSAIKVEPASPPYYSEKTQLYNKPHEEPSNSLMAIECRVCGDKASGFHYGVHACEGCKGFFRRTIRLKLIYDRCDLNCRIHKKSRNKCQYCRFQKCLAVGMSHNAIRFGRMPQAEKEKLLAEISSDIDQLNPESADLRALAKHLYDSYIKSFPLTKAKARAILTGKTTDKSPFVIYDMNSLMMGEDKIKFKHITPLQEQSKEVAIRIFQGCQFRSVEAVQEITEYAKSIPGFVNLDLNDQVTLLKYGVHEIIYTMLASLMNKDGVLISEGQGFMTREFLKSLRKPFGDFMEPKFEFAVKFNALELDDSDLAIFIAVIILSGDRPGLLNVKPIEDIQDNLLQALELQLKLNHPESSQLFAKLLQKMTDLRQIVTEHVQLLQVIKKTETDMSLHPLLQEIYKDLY
Summary of the method: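 HepG2 cells are transiently transfected with GAL4-UAS reporter units driven by chimeric NR-Gal4 fusions and dosed for 24 h. Reporter mRNA is quantified by RT-PCR, 6-FAM labelling, HpaI digestion and capillary electrophoresis. Induction is scored against DMSO.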

[11] = molecular target: Nuclear receptor subfamily 1 group I member 2 (Homo sapiens) (UniProt O75469); assay: ATG_PXR_TRANS: Attagene TRANS-FACTORIAL HepG2 Assay for human Pregnane X Receptor (PXR) (AID 2283008; active = hit-call score of the fitted dose curve at least 0.9, where 1 is the maximum)
Sequence of Nuclear receptor subfamily 1 group I member 2 (Homo sapiens) (O75469 whole entry, looked up, the tested form may be a part): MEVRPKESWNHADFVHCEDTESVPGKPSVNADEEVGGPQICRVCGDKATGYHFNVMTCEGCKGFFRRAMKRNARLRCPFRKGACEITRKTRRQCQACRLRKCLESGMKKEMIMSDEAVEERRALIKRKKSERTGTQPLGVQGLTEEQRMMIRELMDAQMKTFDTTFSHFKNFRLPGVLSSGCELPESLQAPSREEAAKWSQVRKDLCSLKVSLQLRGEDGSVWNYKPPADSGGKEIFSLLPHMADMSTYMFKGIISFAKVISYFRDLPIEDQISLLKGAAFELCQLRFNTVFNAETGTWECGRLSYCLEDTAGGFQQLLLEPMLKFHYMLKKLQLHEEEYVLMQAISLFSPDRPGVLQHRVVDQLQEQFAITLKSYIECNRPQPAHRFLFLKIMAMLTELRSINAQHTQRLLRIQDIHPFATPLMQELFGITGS
Summary of the method: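 HepG2 cells transiently transfected with multiple reporter units, here a PXR-GAL4 chimera driving a GAL4-UAS reporter; 24 h compound exposure. Reporter mRNA measured by RT-PCR, FAM labelling and capillary electrophoresis; gain of signal fitted against DMSO baseline.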

[12] = molecular target: human Retinoic Acid Receptor gamma (RARg), RARG (gene 5916) (UniProt P13631); assay: ATG_RARg_TRANS: Attagene TRANS-FACTORIAL HepG2 Assay for human Retinoic Acid Receptor gamma (RARg) (AID 2283009; active = hit-call score of the fitted dose curve at least 0.9, where 1 is the maximum;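 as to AC50: AC50 is for reporter induction above DMSO meaning RARg activation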)
Sequence of human Retinoic Acid Receptor gamma (RARg), RARG (gene 5916) (P13631 whole entry, looked up, the tested form may be a part): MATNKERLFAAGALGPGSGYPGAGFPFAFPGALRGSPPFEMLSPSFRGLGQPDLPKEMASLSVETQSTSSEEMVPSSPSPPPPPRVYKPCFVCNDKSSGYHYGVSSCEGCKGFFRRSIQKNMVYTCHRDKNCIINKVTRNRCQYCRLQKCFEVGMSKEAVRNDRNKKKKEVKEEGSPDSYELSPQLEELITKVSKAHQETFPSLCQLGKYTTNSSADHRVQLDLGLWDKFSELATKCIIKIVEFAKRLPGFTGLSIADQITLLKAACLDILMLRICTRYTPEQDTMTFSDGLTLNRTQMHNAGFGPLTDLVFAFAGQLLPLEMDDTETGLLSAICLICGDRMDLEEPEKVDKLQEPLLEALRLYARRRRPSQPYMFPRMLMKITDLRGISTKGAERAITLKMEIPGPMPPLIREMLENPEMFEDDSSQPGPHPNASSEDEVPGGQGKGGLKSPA
Summary of the method: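 HepG2, RARg-GAL4 TRANS system, 24 h exposure; reporter mRNA by RT-PCR + CE fluorescence; increase over DMSO.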

[13] = ATG_Oct_MLP_CIS: Attagene CIS-FACTORIAL HepG2 Assay for human Octamer-Binding Transcription Factor (Oct) (AID 2282993); conditions: HepG2 Attagene cis-factorial Oct reporter, mRNA; actives raise or lower the signal
Summary of the method: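 HepG2, transient MRTU transfection, cis promoter elements; 24 h dosing; RT-PCR/CE fluorescence read-out of reporter mRNA; fit both directions vs DMSO.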

[14] = molecular target: human RAR-related Orphan Receptor beta (RORb), RORB (gene 6096) (UniProt Q92753); assay: ATG_RORb_TRANS: Attagene TRANS-FACTORIAL HepG2 Assay for human RAR-related Orphan Receptor beta (RORb) (AID 2283010; active = hit-call score of the fitted dose curve at least 0.9, where 1 is the maximum)
Sequence of human RAR-related Orphan Receptor beta (RORb), RORB (gene 6096) (Q92753 whole entry, looked up, the tested form may be a part): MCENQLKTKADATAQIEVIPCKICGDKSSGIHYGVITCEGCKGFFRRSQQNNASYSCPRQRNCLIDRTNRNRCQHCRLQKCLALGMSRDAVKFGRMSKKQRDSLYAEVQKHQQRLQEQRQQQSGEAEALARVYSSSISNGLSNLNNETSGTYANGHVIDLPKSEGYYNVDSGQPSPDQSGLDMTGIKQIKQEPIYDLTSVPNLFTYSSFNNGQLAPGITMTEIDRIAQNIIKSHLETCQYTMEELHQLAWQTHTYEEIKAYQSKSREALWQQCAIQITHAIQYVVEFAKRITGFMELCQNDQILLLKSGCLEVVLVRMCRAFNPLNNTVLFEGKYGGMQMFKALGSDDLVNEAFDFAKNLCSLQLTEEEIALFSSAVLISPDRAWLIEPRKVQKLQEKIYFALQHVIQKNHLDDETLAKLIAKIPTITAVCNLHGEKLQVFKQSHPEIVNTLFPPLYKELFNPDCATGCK
Summary of the method: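 In this TRANS-format test, human HepG2 cells express chimeric NR-Gal4 fusion proteins driving GAL4-UAS reporters. After 24 h dosing, reporter transcripts are measured by fluorescent RT-PCR/capillary electrophoresis, with DMSO as negative control.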

[15] = BSK_3C_TissueFactor: BioMAP Diversity Plus: 3C Assay for Tissue Factor Biomarker Activity (AID 2282997); conditions: BioMAP 3C HUVEC, tissue factor biomarker readout; actives raise or lower the signal
Summary of the method: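 Human vascular primary cells (umbilical vein endothelium) received test chemical; Tissue Factor was determined by ELISA at 24 h, and both gain and loss of signal versus DMSO were fitted.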

[16] = BSK_3C_VCAM1: BioMAP Diversity Plus: 3C Assay for Vascular cell adhesion molecule 1 (VCAM1) Biomarker Activity (AID 2282999); conditions: BioMAP 3C HUVEC, VCAM1 ELISA, cytokine-stimulated; actives raise or lower the signal
Summary of the method: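 Endothelial cells from human umbilical vein are treated with test chemical. At 24 h, VCAM-1 is measured by ELISA, and responses in either direction are fitted relative to DMSO.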

[17] = BSK_4H_Eotaxin3: BioMAP Diversity Plus: 4H Assay for Eotaxin 3 Biomarker Activity (AID 2283000); conditions: primary human endothelial cells (HUVEC); actives raise or lower the signal;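 also: CCL26 protein level quantified by ELISA in parallel with SRB cytotoxicity check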
Summary of the method: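 Readout is Eotaxin-3 (CCL26) level by ELISA in primary human umbilical vein endothelial cells harvested 24 h after chemical exposure; activity fitted in both directions against DMSO control.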

[18] = read-out: Intercellular Adhesion Molecule 1 (ICAM1), ICAM1 (gene 3383); assay: BSK_3C_ICAM1: BioMAP Diversity Plus: 3C Assay for Intercellular Adhesion Molecule 1 (ICAM1) Biomarker Activity (AID 2283003); conditions: primary human endothelial cells (HUVEC); actives raise or lower the signal
Summary of the method: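 Human vascular endothelial primary cells, 3C conditions, 24 h treatment. ICAM-1 by ELISA.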

[19] = BSK_3C_Proliferation: Cell Proliferation Assessment in the BioMAP Diversity Plus: 3C Assay (AID 2283006); conditions: primary human endothelial cells (HUVEC)
Summary of the method: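 Proliferation of human vascular endothelial primary cells after 48 h dosing, quantified as SRB-stained protein at 560 nm relative to DMSO.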

[20] = BSK_3C_uPAR: BioMAP Diversity Plus: 3C Assay for Urokinase-type plasminogen activator receptor (uPAR) Biomarker Activity (AID 2282998); conditions: BioMAP 3C HUVEC, uPAR biomarker ELISA; actives raise or lower the signal
Summary of the method: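 A multiplexed primary-cell system built on human umbilical vein endothelium was used, with chemical present for 24 h before reading. Cell-surface uPAR was detected by ELISA; signal change in either direction counted against DMSO.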

Measured: AC50

CCc1cc(Cc2cc(CC)cc(C(C)(C)C)c2O)c(O)c(C(C)(C)C)c1
active: [1] 13.5 µM | [3] 17.4 µM | [4] 7.08 µM | [6] 51.9 µM | [9] 8.99 µM | [10] 7.31 µM | [11] 0.028 µM | [12] 9.1 µM
inactive: [2] | [5] | [7] | [8]

C=Cc1ccc(C(C)(C)C)cc1
inactive: [1] | [2] | [3] | [4] | [13] | [7] | [11]

O=C(c1ccccc1)C(O)c1ccccc1 (configuration not stated)
inactive: [1] | [2] | [3] | [4] | [13] | [7] | [9] | [10] | [11] | [14]

CC(C)=CCCC(C)CC(=O)O (configuration not stated)
inactive: [1] | [2] | [3] | [4] | [13] | [6] | [7] | [10] | [11]

CC(C)CCOC(=O)c1ccccc1
inactive: [1] | [2] | [3] | [4] | [13] | [5] | [11] | [14]

CSCCC=O
active: [10] 56.3 µM | [11] 10.6 µM
inactive: [1] | [2] | [3] | [4] | [5] | [15] | [16] | [17] | [18] | [19]

CC1=C(Br)C(=O)C(Br)=C/C1=C(/c1ccccc1S(=O)(=O)O)c1cc(Br)c(O)c(Br)c1C
inactive: [1] | [2] | [3] | [4] | [13] | [7] | [8] | [10] | [12] | [14]
active: [11] 29.6 µM

Nc1ccn([C@H]2CS[C@@H](CO)O2)c(=O)n1
inactive: [1] | [2] | [3] | [4] | [13] | [5] | [12]

C=C(C)C1CC=C(C)C(=O)C1 (configuration not stated)
inactive: [1] | [2] | [3] | [4] | [13] | [6] | [9] | [10] | [11]

CCNCCO
inactive: [1] | [2] | [3] | [4] | [13] | [8] | [10]

C[C@H]1O[C@@H](O[C@H]2[C@@H](O)C[C@H](O[C@H]3[C@@H](O)C[C@H](O[C@H]4CC[C@@]5(C)[C@H](CC[C@@H]6[C@@H]5C[C@@H](O)[C@]5(C)[C@@H](C7=CC(=O)OC7)CC[C@]65O)C4)O[C@@H]3C)O[C@@H]2C)C[C@H](O)[C@@H]1O
inactive: [2] | [6] | [7] | [9] | [10] | [11] | [12] | [14]
active: [1] 0.0705 µM | [3] 0.348 µM | [4] 0.613 µM | [13] 0.133 µM

CCCCCCCCCCCC(=O)OCC(O)CO (configuration not stated)
inactive: [1] | [2] | [13] | [11] | [12]
active: [3] 100 µM | [4] 100 µM | [6] 100 µM | [10] 100 µM

O=[N+]([O-])c1cccc(Cl)c1
inactive: [1] | [2] | [3] | [4] | [13] | [5] | [12]

CC(C)(N=C=O)c1cccc(C(C)(C)N=C=O)c1
active: [4] 13 µM | [11] 11.3 µM
not listed: [5] | [6] | [8] | [9] | [10] | [12] | [14]
inactive: all other assays above

C=CC(=C)CCCC(C)(C)OC(C)=O
inactive: [1] | [2] | [3] | [4] | [13] | [6] | [8] | [10] | [11]

CCCC(O)C(O)CO (configuration not stated)
inactive: [1] | [2] | [3] | [4] | [13] | [5] | [11] | [12]

CCCCCCCCC=CCCCCCCCC1=NCCN1CCO
inactive: [2] | [4] | [6] | [7] | [9] | [10] | [12]
active: [1] 6.21 µM | [3] 26 µM | [5] 21 µM

c1ccc(CN(Cc2ccccc2)Cc2ccccc2)cc1
active: [4] 100 µM
inactive: [1] | [2] | [3] | [13] | [10] | [11] | [12]

O=C1OC[C@H](Cc2cccc(O)c2)[C@H]1Cc1cccc(O)c1
active: [11] 7.35 µM
not listed: [6] | [7] | [8] | [9] | [13] | [14]
inactive: all other assays above
